High-throughput results from PubChem BioAssay.
In the library only some 11% were active in any assay of this set; here they are far more common.
HPGD block = blocks human HPGD enzyme activity; P15428; purified HPGD, NADH fluorescence kinetic, PGE2 substrate; Potency, µM, inactives show top-dose activity change, negative = inhibition, hits mostly inhibitors; actives 4.3% (n = 150,000); AID 894; also: potency is read from the fitted curve at half-maximal effect
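NADH formation kinetics: reaction with 30 uM PGE2 and 1 mM NAD+ (final), 20 nM enzyme, Tris-HCl pH 8 with Tween 20, after 15 min compound preincubation at room temperature. Fluorescence change, last versus first of five reads.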
ALDH1A1 inh = inhibitors of human aldehyde dehydrogenase 1A1; actives 7.3% (n = 220,000); P00352; Purified ALDH1A1, NADH fluorescence, propionaldehyde substrate; Potency, µM (top dose mostly 75.3 µM), for inactives: at the top dose activity, negative = inhibition, usual class: inhibitors;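 also: potency is read from the fitted curve at half-maximal effect; plate controls were no enzyme wells and a reference inhibitor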
PNC inhibitor = blocks assembly of the perinucleolar compartment; PC3M PTB-GFP, PNC prevalence imaging, 16 h; active compounds read low; activity change (PNC), negative = inhibition, % at 10 µM; actives 3.1% (n = 140,000); AID 2417;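 active = readout at or below -70, meaning at least 70% loss of cells showing the perinucleolar compartment, a nuclear body marking cancer cells; inconclusive = readout between -30 and a set limit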;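 also: plate controls were DMSO wells for no effect and camptothecin positive control wells for full effect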
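Compounds are pinned in duplicate onto adhered PC3M cells stably expressing GFP-tagged PTB and incubated 16 h at 37 C. Cells are then fixed, nuclei stained with Hoechst, and PNC-positive cells counted.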
JMJD2E inh = blocks human JMJD2E demethylase activity | B2RXH2 | JMJD2E catalytic domain, FDH-coupled NADH fluorescence (FDH is formaldehyde dehydrogenase) | Potency, µM (doses to about 57.1 µM), for inactives: at the highest dose activity change, negative = inhibition, actives largely listed as inhibitors | AID 2147 | actives 1.6% (n = 230,000);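 also: potency is read from the fitted curve at half-maximal effect; 0% = wells with enzyme and -100% = buffer wells without enzyme; nearly all actives have a fitted effect of over 50% in size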
Target sequence (B2RXH2 1-337 limits assumed): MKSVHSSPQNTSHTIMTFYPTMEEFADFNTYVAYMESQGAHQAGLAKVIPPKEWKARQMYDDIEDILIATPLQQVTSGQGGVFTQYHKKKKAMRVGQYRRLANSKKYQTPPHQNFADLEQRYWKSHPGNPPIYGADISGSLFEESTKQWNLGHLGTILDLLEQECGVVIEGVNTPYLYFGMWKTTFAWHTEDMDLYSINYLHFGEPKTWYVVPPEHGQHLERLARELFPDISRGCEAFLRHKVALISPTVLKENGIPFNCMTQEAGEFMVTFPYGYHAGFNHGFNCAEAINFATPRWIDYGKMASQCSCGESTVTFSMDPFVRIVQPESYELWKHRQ
Starred values were filed as active, the others as inactive; ? = inconclusive; / = no result given; [ ] = another dose, or the depositor's remark. Unless noted, calls follow the shape of the dose curve; as a rule, active = well fitted inhibition curve with a large enough effect (not every such curve was filed as active); inconclusive = small, poorly fitted or top-dose-only effect, or another doubt; inactive = no such curve, though single readings can be large or run the other way. Unless noted, % is scaled to controls: 0 for no effect and ±100 for the full control effect.

SMILES | HPGD block | ALDH1A1 inh | PNC inhibitor | JMJD2E inh
Cc1cccnc1N(C(=O)Nc1ccccc1)C1=NCC(C)(C)S1 | -5% | 3% | -89* | -5%
CCN(CC)c1ccc(NC(=O)c2ccccc2OCC(=O)OC)cc1 | / | ? | / | -5%
CC(=O)N(C(C)=O)n1c(C)nc2sc3c(c2c1=O)CCCC3 | / | 10% | / | 5%
O=C(CN1CCN(c2ncccn2)CC1)N1CCCc2c1c(=O)oc1ccc(O)cc21 | -11% | 0.79µM* | 13 | -13%
O=C(N/N=C/c1cn(CC(=O)N2CCOCC2)c2ccccc12)c1cccnc1 | / | / | / | -10%
Cn1cc(-c2nc3cnc(N4CCNCC4)nc3n(Cc3ccc(F)cc3)c2=O)c2ccccc21 | / | -8% | / | /
Cc1cccc(C(=O)N[C@H](C(=O)Nc2cccc(S(=O)(=O)N3CCCC3)c2)C(C)C)c1 | / | / | / | -6%
CCn1c(C)nc2cc(C(=O)N/N=C(\C)c3ccccc3O)ccc21 | / | -4% | / | ?
CCOC(=O)/C(=N/Nc1ccccc1)Sc1nnnn1-c1ccc(C)cc1 | -14% | 7.1µM* | ? | 5%
Cc1cccc(-n2nnnc2-c2cnccc2C(F)(F)F)c1C | / | 16µM* | / | -7%
O=c1c(O)c(-c2ccc(O)cc2O)oc2cc(O)cc(O)c12 | -24% | -13% | -22 | 25µM*
O=C1Nc2ccccc2/C1=N\c1sc2c(c1C(=O)Nc1ccccc1)CCCC2 | -9% | 25µM* | 55 | ?
CN(CCc1ccccn1)C(=O)CCC1CCCN(C(=O)c2n[nH]c3c2CCCC3)C1 (centres undefined) | / | -1% | / | 2%
CCC(c1nnnn1Cc1ccccc1)N1CCN(C(=O)c2ccco2)CC1 (centres undefined) | -8% | 6.3µM* | ? | -8%
COc1ccc(OC)c(C2CC(c3c(-c4ccccc4)c4cc(Cl)ccc4[nH]c3=O)=NN2S(C)(=O)=O)c1 (centres undefined) | -15% | ? | ? | ?
S=C(Nc1ccc(Oc2ccccc2)cc1)N1CCN(c2ccccn2)CC1 | / | 2% | / | 2%
CCc1ccc(NC(=O)CCS(=O)(=O)c2cccc3nsnc23)cc1 | -20% | -11% | -5 | -2%
CC1(C)CC(=O)C(C=NCCN2CCOCC2)=C(O)C1 | -12% | ? | -96* | -1%
Cc1ccccc1C(=O)NNC(=O)C(=O)N1CCCCC1 | 2% | 6% | 3 | -7%
N#Cc1cc2c(nc1SCC1COc3ccccc3O1)CCC2 (centres undefined) | 25µM* | ? | 17 | -27%
CN(Cc1ccccc1)C(=O)C1CCN(S(=O)(=O)c2cc([N+](=O)[O-])ccc2Cl)CC1 | / | 6.3µM* | 27 | -4%
O=C(c1cc(-c2ccc(Cl)c(Cl)c2)on1)N1CCCC1 | -10% | 13% | 10 | 2%
Cc1ccc(C(=O)COc2cc(C)nc3nncn23)cc1 | / | / | / | 1%
COc1ccc(S(=O)(=O)N2CCCC(C(=O)O)C2)cc1 (centres undefined) | 2% | 0% | ? | 11%
c1ccc(CSc2ccc(-c3ccco3)nn2)cc1 | -18% | 40µM* | -2 | -11%
SMILES | HPGD block | ALDH1A1 inh | PNC inhibitor | JMJD2E inh
O=C(O)c1cccnc1SC1CC(=O)N(c2ccc(OC(F)F)cc2)C1=O (centres undefined) | / | / | / | -2%
Cc1nc2ccccn2c1C(=O)N/N=C/c1cc(C)n(-c2ccc(Cl)cc2)c1C | ? | ? | -100* | ?
O=c1cc2c(=O)oc3cc(O)c(O)oc3c2c(O)c1O | / | -9% | / | 4µM*
Cc1ccc(N2CS(=O)(=O)/C(=C/N(C)C)C2=O)cc1 | -11% | -2% | -2 | 2%
O=C(NC1CCCCCC1)c1ccc2c(=O)n3c(nc2c1)CCCCC3 | -16% | 10µM* | ? | -3%
CCOC(=O)CN1C(=O)c2ccccc2C1=O | -7% | 5% | ? | 3%
O=C(Oc1ccccc1)n1c(=S)oc2ccccc21 | -12% | ? | ? | -17%
Cc1cccc(Nc2nnc(SCc3cn4ccsc4n3)s2)c1 | -20% | -6% | 36 | 1%
C=CCNc1ncnc2c1cnn2-c1ccc(C)cc1C | 14µM* | 0% | 6 | -16%
O=C(c1csnn1)N1CCC[C@@]2(CCN(c3ncccn3)C2)C1 | -13% | 4% | / | /
O=C(NC(=S)Nc1ccc2c(c1)C(=O)c1ccccc1C2=O)c1ccc(F)cc1 | -15% | 11µM* | 22 | 9%
